# Records with an inconclusive call do not appear. Calls of active or inactive are those of the source. Calls come from the whole dose curve; as a rule, active = well fitted cell-killing curve with a large enough effect; inconclusive = small, poorly fitted or top-dose-only effect, or effect the other way; inactive = flat fitted curve, though single readings scatter.
# Test system: SKOV3
# Test: Primary qHTS to identify gynecologic anti-cancer compounds using libraries of approved drugs and bioactive compounds (AID 1345084); note: nearly all actives have a fitted effect of over 55% in size
# Details: Gynecologic cancer cell panel viability, ATPlite luminescence, 48 h; series mostly up to 57.5 µM; activity change, negative = cytotoxicity: at the top concentration
# In short: (§1)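 48 h compound exposure at 37 C, 5% CO2; five-point qHTS. ATPlite luminescence readout of cell ATP.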
# % is set by controls: 0 for no effect and ±100 for the full control effect; potency is the fitted concentration of half-maximal effect.
Structure (SMILES),"activity change, negative = cytotoxicity",Potency
C/C=C(/C)C1C=CC2CC(C)CC(C)C2C1/C(O)=C1\C(=O)NC(CC(C)(O)C(=O)O)C1=O (centres undefined),12.2% [at 25.3 µM] (inactive),–
CS[C@]1(CO)C(=O)N2[C@H]3C(=CC=C[C@@H]3O)C[C@@]2(SC)C(=O)N1C,21.2% [at 38.5 µM] (inactive),–
COc1ccc2c3c4n(c2c1)[C@@H](C=C(C)C)OOC(C)(C)C[C@@H]4N1C(=O)[C@@H]2CCCN2C(=O)[C@]1(O)[C@H]3OCC=C(C)C,-7.99% [at 25.3 µM] (inactive),–
CC1=CC2/C=C(\C)CCCC(O)/C=C/C(=O)OC23C(=O)NC(CC(C)C)C3C1C (centres undefined),8.18% [at 38.5 µM] (inactive),–
C=CC(C)(C)c1[nH]c2c(CC=C(C)C)cc(CC=C(C)C)cc2c1C[C@@H]1NC(=O)[C@H](C)NC1=O,13.5% (inactive),–
COc1cc(O)c2c(c1)/C=C/C[C@@H](O)[C@@H](O)C(=O)CCC[C@H](C)OC2=O,3.09% [at 38.5 µM] (inactive),–
CC(=O)O[C@H]1CC[C@H]2[C@@H]3CC[C@H]4CC(=O)C=C(C)[C@]4(C)[C@H]3CC[C@]12C,23.9% (inactive),–
COc1cc(N2CCN(C)CC2)ccc1N,8.98% (inactive),–
N#CC(O[C@@H]1O[C@H](CO)[C@@H](O)[C@H](O)[C@H]1O)c1ccccc1 (some centres undefined),2.42% (inactive),–
CC[C@H]1C2CC3[C@@H]4N(C)c5ccccc5[C@]45C[C@@H]([C@H]2[C@H]5O)N3[C@H]1O,23% [at 38.5 µM] (inactive),–
NC(=O)c1ncn2c1CN=C(c1ccccc1Br)c1cc(F)ccc1-2,0% (inactive),–
CC(=O)O[C@@H]1[C@H]2CC[C@H]3[C@@](C)(O)[C@@H]4C[C@H](O)C(C)(C)[C@@]4(O)[C@H](O)C[C@@]13C[C@@]2(C)O,10.9% [at 25.3 µM] (inactive),–
CC(=O)N1N=C(c2ccc(N)cc2)c2cc3c(cc2C[C@H]1C)OCO3,0% (inactive),–
COC(=O)[C@]12CCCC(C)(C)C1CCc1cc(C(C)C)c(O)c(O)c12 (some centres undefined),24.8% [at 38.5 µM] (inactive),–
COc1ccc(CN(C(=O)[C@@H](N)Cc2c(C)cc(C(N)=O)cc2C)[C@@H](C)c2ncc(-c3ccccc3)[nH]2)cc1C(=O)O,19.7% (inactive),–
C=CC/C=C\C/C=C\CCCCCCCc1cc(O)cc(O)c1,0.243% [at 38.5 µM] (inactive),–
COC(=O)CC1CC2(C(=O)c3c(O)cccc3C2(O)C(=O)OC)C(C)O1 (centres undefined),1.68% [at 38.5 µM] (inactive),–
c1cncc(OC[C@@H]2CCN2)c1,-8.07% (inactive),–

Structure (SMILES),"activity change, negative = cytotoxicity",Potency
Cc1c(Cl)c(OCC(=O)N2CCN(C)CC2)nc2sc(C(=O)NC3CC3)c(N)c12,5.46% (inactive),–
CN1CCc2cc3c(cc2C1C1OC(=O)c2c1ccc1c2OCO1)OCO3 (centres undefined),35.6% [at 38.5 µM] (inactive),–
C#CCO[C@H]1CN2CCC1CC2,-2.29% (inactive),–
CC1CCCC(O)CC(=O)Cc2cc(O)cc(O)c2C(=O)O1 (centres undefined),1.07% [at 38.5 µM] (inactive),–
COc1ccsc1CNCC[C@@]1(c2ccccn2)CCOC2(CCCC2)C1,-11.1% (inactive),–
CC1=CC2(O)/C=C/C(C)(O)C(O)C(O)/C=C/C(=O)OC23C(=O)NC(CC(C)C)C3C1C (centres undefined),2.95% [at 25.3 µM] (inactive),–
C/C=C1/CN2CC[C@]34C(=Nc5ccc(OC)cc53)C2C[C@@H]1C4(CO)C(=O)OC (some centres undefined),-4.49% [at 38.5 µM] (inactive),–
Cc1cccc(NC(=O)N[C@H]2CN(C)c3ccccc3C(c3ccccc3)=N2)c1,0.864% (inactive),–
Oc1ccc2c3c1O[C@H]1c4[nH]c5c(N=C=S)cccc5c4C[C@@]4(O)[C@@H](C2)N(CC2CC2)CC[C@]314,8.75% (inactive),–
CO[C@@H]1[C@H](O)[C@@H](O[C@@H]2C[C@H]3CC[C@@H]4C(CC[C@]5(C)[C@@H](C6=CC(=O)OC6)CC[C@]45O)[C@@]3(C)[C@H](O)C2)O[C@H](C)[C@@H]1O (some centres undefined),–,251 nM (active)
C[C@@H]1CCC/C=C/[C@H]2C[C@@H](O)C[C@@H]2[C@@H](O)/C=C/C(=O)O1,–,355 nM (active)
C[C@]12CCC(=O)C=C1CC[C@@H]1[C@@H]2[C@@H](O)C[C@]2(C)C(=O)CC[C@@H]12,5.42% (inactive),–
CCC(C)(O)C1(C(=O)O)COC(=O)C1 (centres undefined),0.497% (inactive),–
COC(=O)C1=COC(C)C2CN3CCC4(C(=O)Nc5ccccc54)C3CC12 (centres undefined),17.1% [at 38.5 µM] (inactive),–
CC1(C)C(=O)N(c2ccc(C#N)c(C(F)(F)F)c2)C(=O)N1CCCCO,2.27% (inactive),–
O=C1N[C@@H](Cc2ccccc2)CN2CCCC[C@@H]12,-2.49% (inactive),–
CN1C(=O)CN=C(c2ccccc2Cl)c2cc(Cl)ccc21,7.39% (inactive),–

# Test system: Tov-21-G
# Test: as above
# Details: Gynecologic cancer cell panel viability, ATPlite luminescence, 48 h; series mostly up to 57.5 µM; activity change, negative = cytotoxicity: at the top concentration
# In short: as §1
Structure (SMILES),"activity change, negative = cytotoxicity",Potency
C/C=C(/C)C1C=CC2CC(C)CC(C)C2C1/C(O)=C1\C(=O)NC(CC(C)(O)C(=O)O)C1=O (centres undefined),6.3% [at 25.3 µM] (inactive),–
CS[C@]1(CO)C(=O)N2[C@H]3C(=CC=C[C@@H]3O)C[C@@]2(SC)C(=O)N1C,0.627% [at 38.5 µM] (inactive),–
COc1ccc2c3c4n(c2c1)[C@@H](C=C(C)C)OOC(C)(C)C[C@@H]4N1C(=O)[C@@H]2CCCN2C(=O)[C@]1(O)[C@H]3OCC=C(C)C,2.24% [at 25.3 µM] (inactive),–
CC1=CC2/C=C(\C)CCCC(O)/C=C/C(=O)OC23C(=O)NC(CC(C)C)C3C1C (centres undefined),-1.04% [at 38.5 µM] (inactive),–
C=CC(C)(C)c1[nH]c2c(CC=C(C)C)cc(CC=C(C)C)cc2c1C[C@@H]1NC(=O)[C@H](C)NC1=O,2.28% (inactive),–
COc1cc(O)c2c(c1)/C=C/C[C@@H](O)[C@@H](O)C(=O)CCC[C@H](C)OC2=O,6.35% [at 38.5 µM] (inactive),–
CC(=O)O[C@H]1CC[C@H]2[C@@H]3CC[C@H]4CC(=O)C=C(C)[C@]4(C)[C@H]3CC[C@]12C,-5.88% (inactive),–
COc1cc(N2CCN(C)CC2)ccc1N,1.76% (inactive),–
COCC(C(=O)OC1CC2CCC(C1)N2C)c1ccccc1 (centres undefined),-1.39% (inactive),–
N#CC(O[C@@H]1O[C@H](CO)[C@@H](O)[C@H](O)[C@H]1O)c1ccccc1 (some centres undefined),3.99% (inactive),–
CC[C@H]1C2CC3[C@@H]4N(C)c5ccccc5[C@]45C[C@@H]([C@H]2[C@H]5O)N3[C@H]1O,0.75% [at 38.5 µM] (inactive),–
NC(=O)c1ncn2c1CN=C(c1ccccc1Br)c1cc(F)ccc1-2,3.41% (inactive),–
Cc1c(N2C(=O)[C@@H]3[C@H](O)CCN3C2=O)ccc(C#N)c1Cl,7.18% (inactive),–
CC(=O)O[C@@H]1[C@H]2CC[C@H]3[C@@](C)(O)[C@@H]4C[C@H](O)C(C)(C)[C@@]4(O)[C@H](O)C[C@@]13C[C@@]2(C)O,-4.84% [at 25.3 µM] (inactive),–
CC(=O)N1N=C(c2ccc(N)cc2)c2cc3c(cc2C[C@H]1C)OCO3,-7.1% (inactive),–
COC(=O)[C@]12CCCC(C)(C)C1CCc1cc(C(C)C)c(O)c(O)c12 (some centres undefined),-0.179% [at 38.5 µM] (inactive),–
COc1ccc(CN(C(=O)[C@@H](N)Cc2c(C)cc(C(N)=O)cc2C)[C@@H](C)c2ncc(-c3ccccc3)[nH]2)cc1C(=O)O,-3.54% (inactive),–
C=CC/C=C\C/C=C\CCCCCCCc1cc(O)cc(O)c1,-6.45% [at 38.5 µM] (inactive),–
CN1C2CCC1CC(OC(=O)N1Cc3ccccc3NC1=O)C2 (centres undefined),0.681% (inactive),–
COC(=O)CC1CC2(C(=O)c3c(O)cccc3C2(O)C(=O)OC)C(C)O1 (centres undefined),1.07% [at 38.5 µM] (inactive),–

Structure (SMILES),"activity change, negative = cytotoxicity",Potency
c1cncc(OC[C@@H]2CCN2)c1,6.14% (inactive),–
Cc1c(Cl)c(OCC(=O)N2CCN(C)CC2)nc2sc(C(=O)NC3CC3)c(N)c12,1.76% (inactive),–
CN1CCc2cc3c(cc2C1C1OC(=O)c2c1ccc1c2OCO1)OCO3 (centres undefined),0.066% [at 38.5 µM] (inactive),–
C#CCO[C@H]1CN2CCC1CC2,12.7% (inactive),–
CC1CCCC(O)CC(=O)Cc2cc(O)cc(O)c2C(=O)O1 (centres undefined),4.93% [at 38.5 µM] (inactive),–
COc1ccsc1CNCC[C@@]1(c2ccccn2)CCOC2(CCCC2)C1,-0.435% (inactive),–
C1=C(c2cnc[nH]2)c2ccsc2CC1,13.2% (inactive),–
CC1=CC2(O)/C=C/C(C)(O)C(O)C(O)/C=C/C(=O)OC23C(=O)NC(CC(C)C)C3C1C (centres undefined),0.59% [at 25.3 µM] (inactive),–
C/C=C1/CN2CC[C@]34C(=Nc5ccc(OC)cc53)C2C[C@@H]1C4(CO)C(=O)OC (some centres undefined),-3.72% [at 38.5 µM] (inactive),–
Cc1cccc(NC(=O)N[C@H]2CN(C)c3ccccc3C(c3ccccc3)=N2)c1,1.53% (inactive),–
Oc1ccc2c3c1O[C@H]1c4[nH]c5c(N=C=S)cccc5c4C[C@@]4(O)[C@@H](C2)N(CC2CC2)CC[C@]314,2.52% (inactive),–
CO[C@@H]1[C@H](O)[C@@H](O[C@@H]2C[C@H]3CC[C@@H]4C(CC[C@]5(C)[C@@H](C6=CC(=O)OC6)CC[C@]45O)[C@@]3(C)[C@H](O)C2)O[C@H](C)[C@@H]1O (some centres undefined),–,178 nM (active)
C[C@@H]1CCC/C=C/[C@H]2C[C@@H](O)C[C@@H]2[C@@H](O)/C=C/C(=O)O1,–,1120 nM (active)
C[C@]12CCC(=O)C=C1CC[C@@H]1[C@@H]2[C@@H](O)C[C@]2(C)C(=O)CC[C@@H]12,-12.8% (inactive),–
CCC(C)(O)C1(C(=O)O)COC(=O)C1 (centres undefined),5.46% (inactive),–
COC(=O)C1=COC(C)C2CN3CCC4(C(=O)Nc5ccccc54)C3CC12 (centres undefined),4.85% [at 38.5 µM] (inactive),–
CC1(C)C(=O)N(c2ccc(C#N)c(C(F)(F)F)c2)C(=O)N1CCCCO,5.64% (inactive),–
O=C1N[C@@H](Cc2ccccc2)CN2CCCC[C@@H]12,1.8% (inactive),–
CN1C(=O)CN=C(c2ccccc2Cl)c2cc(Cl)ccc21,1.59% (inactive),–

# — PubChem BioAssay (NCATS)
